The target in the assay is T1, NL_v2_PPR11 (Artificial Sequence).
T1 chain: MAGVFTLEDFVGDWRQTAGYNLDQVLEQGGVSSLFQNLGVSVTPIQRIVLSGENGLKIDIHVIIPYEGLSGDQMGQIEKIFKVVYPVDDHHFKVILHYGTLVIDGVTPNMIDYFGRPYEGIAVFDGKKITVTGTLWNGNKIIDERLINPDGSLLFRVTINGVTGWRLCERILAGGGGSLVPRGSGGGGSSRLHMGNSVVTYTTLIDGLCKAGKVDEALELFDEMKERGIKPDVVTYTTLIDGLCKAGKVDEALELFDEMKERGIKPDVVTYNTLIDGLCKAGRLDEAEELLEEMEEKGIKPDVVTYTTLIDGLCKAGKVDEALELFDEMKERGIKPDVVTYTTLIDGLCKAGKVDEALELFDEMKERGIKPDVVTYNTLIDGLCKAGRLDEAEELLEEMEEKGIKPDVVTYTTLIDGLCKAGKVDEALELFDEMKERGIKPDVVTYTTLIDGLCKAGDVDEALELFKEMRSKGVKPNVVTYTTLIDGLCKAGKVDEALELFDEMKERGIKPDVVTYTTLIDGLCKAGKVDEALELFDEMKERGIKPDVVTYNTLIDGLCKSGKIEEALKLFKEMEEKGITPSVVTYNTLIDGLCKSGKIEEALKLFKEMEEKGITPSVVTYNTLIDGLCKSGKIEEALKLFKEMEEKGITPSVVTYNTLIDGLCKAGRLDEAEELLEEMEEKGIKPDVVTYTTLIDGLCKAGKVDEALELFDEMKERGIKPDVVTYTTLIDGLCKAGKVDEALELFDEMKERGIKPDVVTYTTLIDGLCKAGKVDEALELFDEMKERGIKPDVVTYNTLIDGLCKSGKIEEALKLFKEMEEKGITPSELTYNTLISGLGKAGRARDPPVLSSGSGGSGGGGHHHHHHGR
Kind of assay: RPB-ELISA. The settings on record: tags: N-terminal luciferase, C-terminal 6xHis; label: 5'-biotin; ssRNA. Here is the method: RNA probes consisting of a designed 30-base sequence containing 18 bases of the target sequence and modified by biotinylation at the 5′ end (RNA_1, RNA_2, RNA_3, RNA_4, and RNA_5, SEQ ID NOS: 61 to 65) were synthesized (Grainer). To a streptavidin-coated plate (Thermo fisher), the 5′-end biotinylated RNA probes were added, reaction was allowed at room temperature for 30 minutes, and the plate was washed with a lysis buffer (20 mM Tris-HCl, pH 7.6, 150 mM NaCl, 5 mM MgCl₂, 0.5% NP-40, 1 mM DTT, 0.1% BSA). For background measurement, wells to which RNA was not added, but 100 μL of the lysis buffer, 1 μL of 100 mM DTT, and 1 μL of 40 unit/4 RNase inhibitor (Takara, 2313A) were added were also prepared. Then, 200 μL of a blocking buffer (20 mM Tris-HCl, pH 7.6, 150 mM NaCl, 5 mM MgCl₂, 0.5% NP-40, 1 mM DTT, 1% BSA) was added, and the plate surface was blocked at room temperature for 30 minutes. Then, 100 μL of E. coli lysate containing luciferase-fused PPR protein having a luminescence level of 1.5×10⁸ LU/μL was added to each well, and the binding reaction was allowed at room temperature for 30 minutes. The well was washed 5 times with 200 μL of a washing buffer (20 mM Tris-HCl, pH 7.6, 150 mM NaCl, 5 mM MgCl₂, 0.5% NP-40, 1 mM DTT). […] The background (luminescence signal value obtained with adding the PPR protein and without adding RNA) was subtracted from the luminescences of the samples to which a solution containing each RNA and PPR protein was added, and the obtained values were used as the binding powers between the PPR protein and RNA.
By using the v2 motif, PPR proteins for 23 kinds of target sequences (T_1 to T_3, and T_5 to T_24, SEQ ID NOS: […]) were prepared (NL_v2_PPR1 to 3, and NL_v2_PPR5 to 24, SEQ ID NOS: 56 to 58 and 70 to 88), and RPB-ELISA was used to analyze bindings of all the combinations. The experimental method was the same as that used in Example 3.
For GGUUAGAGAUACAGUGUG, the binding signal is 20.4 log2 luminescence.

These data come from patent publication US20220289795, “EFFICIENT METHOD FOR PREPARING PPR PROTEIN AND USE OF THE SAME” (EditForce, Inc., published 2022).
